Values joined by “and” are separate entries in the source; they are usually repeats but may differ in a detail not shown here. Equal entries are not always repeated. Results filed as inconclusive are left out. A structure can be active in one record and inactive in another. Active and inactive are the calls of the source. How the source made its calls, unless noted: active means hit-call score of the fitted dose curve at least 0.9, where 1 is the maximum; inactive means score below 0.9.

Read-out in experiment [1]: Monokine induced gamma interferon (MIG), CXCL9 (gene 4283)
The experiment can be described thus: BSK_SAg_MIG: BioMAP Diversity Plus: SAg Assay for Monokine induced gamma interferon (MIG) Biomarker Activity (AID 2283092). To be noted: primary human HUVEC with PBMC; actives raise or lower the signal. In a few lines:
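Measures CXCL9 protein by ELISA in a human vascular primary-cell co-culture (umbilical vein endothelium with PBMC) 24 h after chemical addition. Activity is scored up or down from the DMSO control.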

Experiment [2] in a line: BSK_SAg_PBMCCytotoxicity: PBMC Cytotoxicity Assessment in the BioMAP Diversity Plus: SAg Assay (AID 2283093).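 Further: PBMC viability measured as Alamar Blue reduction fluorescence at 546/580 nm; fitted both ways against DMSO so a hit may be loss or gain of signal.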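 On AC50: PBMC superantigen activated with SEB plus TSST-1 one hour after compound addition.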 As to conditions: primary human HUVEC with PBMC. In a few lines:
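Alamar Blue reduction (6 h, ex/em 546/580 nm) read after 90 h culture of PBMC pre-dosed 1 h then stimulated with SEB plus TSST-1, 20 ng/mL each. Gain or loss of signal fitted relative to DMSO.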

Read-out in experiment [3]: Interleukin-8 (IL8), CXCL8 (gene 3576)
As to the kind of experiment: BSK_SAg_IL8: BioMAP Diversity Plus: SAg Assay for Interleukin-8 (IL8) Biomarker Activity (AID 2283094). As to conditions: primary human HUVEC with PBMC; actives raise or lower the signal. Put shortly: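 Chemicals were dosed onto a human endothelial–PBMC co-culture, and IL-8 was quantified by ELISA after 24 h. Both increases and decreases were fitted relative to DMSO.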

The nature of experiment [4]: BSK_SAg_Proliferation: Cell Proliferation Assessment in the BioMAP Diversity Plus: SAg Assay (AID 2283095).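 Further: relative cell number as total protein by SRB absorbance in sub-confluent culture.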 As to conditions: primary human HUVEC with PBMC. In a few lines:
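Absorbance of sulforhodamine B at 560 nm reports total protein in a human vascular endothelial/PBMC co-culture after 96 h chemical exposure. Gain or loss of signal is fitted in both directions against DMSO.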

Experiment [5] in a line: BSK_SAg_SRB: Viability Assessment in the BioMAP Diversity Plus: SAg Assay (AID 2283096).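 Further: cells read one day after compound addition; hits may be either gain or loss of signal compared with DMSO.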 To be noted: primary human HUVEC with PBMC. Put shortly:
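SRB absorbance at 560 nm served as the viability read-out. Cells (HUVEC plus peripheral blood mononuclear cells) were TCA-fixed and stained 24 h post-dosing; activity fitted in both directions against DMSO controls.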

Experiment [6] concerns the target human CYP19A1, CYP19A1 (gene 1588) (UniProt P11511). As to the kind of experiment: NVS_ADME_hCYP19A1: NovaScreen (NVS) CYP450-related Enzyme Activity (ADME) Assay for human CYP19A1 (AID 2283098; active means hit-call score of the fitted dose curve at least 0.9, where 1 is the maximum). In a few lines: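 Primary testing was in duplicate at a single 10 uM concentration, with actives followed up in concentration-response series. Fluorescence read-out of recombinant enzyme activity at 0.5 h, cell-free. Acetonitrile was the negative-control baseline.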

Experiment [7] concerns the target human CYP2A6, CYP2A6 (gene 1548) (UniProt P11509). As to the kind of experiment: NVS_ADME_hCYP2A6: NovaScreen (NVS) CYP450-related Enzyme Activity (ADME) Assay for human CYP2A6 (AID 2283099; active means hit-call score of the fitted dose curve at least 0.9, where 1 is the maximum). Put shortly: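 Loss of fluorescence signal relative to acetonitrile vehicle reported CYP2A6 inhibition in a cell-free system using insect-cell-derived enzyme. Readings were taken at 0.5 h; top concentration in follow-up dose series was 20 uM.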

For experiment [8], the target named is human CYP1A1, CYP1A1 (gene 1543) (UniProt P04798). The experiment can be described thus: NVS_ADME_hCYP1A1: NovaScreen (NVS) CYP450-related Enzyme Activity (ADME) Assay for human CYP1A1 (AID 2283100; active means hit-call score of the fitted dose curve at least 0.9, where 1 is the maximum). In a few lines: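 Inhibition of recombinant CYP1A1 turnover was assessed fluorometrically in a biochemical format 1 h after compound exposure. Testing began at 10 uM in duplicate and progressed to concentration series reaching 20 uM, with on-plate positive and negative controls.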
human CYP1A1, CYP1A1 (gene 1543), sequence (P04798 whole entry, looked up): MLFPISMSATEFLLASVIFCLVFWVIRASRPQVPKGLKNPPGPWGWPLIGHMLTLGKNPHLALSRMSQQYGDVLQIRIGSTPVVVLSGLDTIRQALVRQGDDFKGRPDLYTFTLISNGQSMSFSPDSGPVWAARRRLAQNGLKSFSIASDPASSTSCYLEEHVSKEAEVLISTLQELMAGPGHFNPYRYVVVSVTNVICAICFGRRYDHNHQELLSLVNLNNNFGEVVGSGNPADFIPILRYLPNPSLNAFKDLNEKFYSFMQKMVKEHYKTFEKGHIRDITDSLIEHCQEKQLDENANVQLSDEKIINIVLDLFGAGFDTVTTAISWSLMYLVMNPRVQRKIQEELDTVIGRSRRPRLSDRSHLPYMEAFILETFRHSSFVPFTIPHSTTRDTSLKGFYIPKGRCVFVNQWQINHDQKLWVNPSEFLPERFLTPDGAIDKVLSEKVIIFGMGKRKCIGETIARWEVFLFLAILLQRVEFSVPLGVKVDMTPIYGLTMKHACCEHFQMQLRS

Experiment [9] has as its target human CYP2B6, CYP2B6 (gene 1555) (UniProt P20813). The experiment can be described thus: NVS_ADME_hCYP2B6: NovaScreen (NVS) CYP450-related Enzyme Activity (ADME) Assay for human CYP2B6 (AID 2283101; active means hit-call score of the fitted dose curve at least 0.9, where 1 is the maximum). The protocol: NVS_ADME_hCYP2B6 is a biochemical, single-readout assay that uses extracted gene-proteins in a cell-free assay. Measurements were taken 1 hour after chemical dosing in a 96-well plate.NVS_ADME_hCYP2B6 is one of one assay component(s) measured or calculated from the NVS_ADME_hCYP2B6 assay. It is designed to make measurements of enzyme activity, a form of enzyme reporter, as detected with fluorescence intensity signals by Fluorescence technology.Data from the assay component NVS_ADME_hCYP2B6 was analyzed into 1 assay endpoint. This assay endpoint, NVS_ADME_hCYP2B6, was analyzed in the positive analysis fitting direction relative to Acetonitrile as the negative control and baseline of activity. Using a type of enzyme reporter, loss-of-signal activity can be used to understand changes in the enzymatic activity as they relate to the gene CYP2B6. Furthermore, this assay endpoint can be referred to as a primary readout, because this assay has produced multiple assay endpoints where this one serves a enzymatic activity function. To generalize the intended target to other relatable targets, this assay endpoint is annotated to the cyp intended target family, where the subfamily is xenobiotic metabolism.
Binding assays used specific radioligands (tritiated, iodinated) with non-radioactive competitive displacement ligands in agonist or antagonist protocols (as indicated) and various reference compounds and inhibitors to titrate specific binding to receptors and transporters. Most enzyme assays (CYPs, kinases, phosphatases, proteases, HDACs) used recombinant protein and specific substrates (fluorescence mostly, some colorimetric and radioactive) and inhibitors, followed by a biochemical separation of substrate and product. All assays for the biochemical HTS were initially run in duplicate at a single concentration (10 uM for CYP450 assays and 25 uM for all others). […] Each assay was run with positive and negative controls, and concurrent controls on every plate. The follow-up (secondary) screen tested active chemical-pairs in concentration series, as well as a few additional assays not tested in the primary screen, some selected negative inactives, and several cases re-run in the concentration series for confirmatory purposes.

The target in experiment [10] is human CYP1A2, CYP1A2 (gene 1544) (UniProt P05177). As to the kind of experiment: NVS_ADME_hCYP1A2: NovaScreen (NVS) CYP450-related Enzyme Activity (ADME) Assay for human CYP1A2 (AID 2283102; active means hit-call score of the fitted dose curve at least 0.9, where 1 is the maximum;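 further: fluorescence from turnover of a fluorogenic substrate by recombinant insect-cell CYP1A2; potency for inhibition since loss of fluorescence marks reduced CYP1A2 activity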). Put shortly: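 Inhibition scored as decrease in fluorescent product versus acetonitrile negative control. Enzyme: insect-cell recombinant human CYP1A2, substrate-specific, cell-free. Reading at 0.5 h; 10 uM duplicate initial screen with positive and negative controls on every plate.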
human CYP1A2, CYP1A2 (gene 1544), sequence (P05177 whole entry, looked up): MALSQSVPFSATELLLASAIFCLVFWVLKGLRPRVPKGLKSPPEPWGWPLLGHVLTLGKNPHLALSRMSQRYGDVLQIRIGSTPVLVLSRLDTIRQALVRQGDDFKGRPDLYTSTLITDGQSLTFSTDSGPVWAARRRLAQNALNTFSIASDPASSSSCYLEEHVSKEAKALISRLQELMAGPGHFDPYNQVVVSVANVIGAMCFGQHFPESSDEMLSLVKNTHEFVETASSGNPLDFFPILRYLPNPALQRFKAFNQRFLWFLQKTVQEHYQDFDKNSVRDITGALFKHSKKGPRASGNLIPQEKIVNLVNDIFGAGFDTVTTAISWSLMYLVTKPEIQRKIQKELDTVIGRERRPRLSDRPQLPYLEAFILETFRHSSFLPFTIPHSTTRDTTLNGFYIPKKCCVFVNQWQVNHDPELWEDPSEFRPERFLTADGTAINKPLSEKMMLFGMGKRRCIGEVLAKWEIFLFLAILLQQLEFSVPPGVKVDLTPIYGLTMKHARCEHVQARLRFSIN

human CYP2B6, CYP2B6 (gene 1555), sequence (P20813 whole entry, looked up): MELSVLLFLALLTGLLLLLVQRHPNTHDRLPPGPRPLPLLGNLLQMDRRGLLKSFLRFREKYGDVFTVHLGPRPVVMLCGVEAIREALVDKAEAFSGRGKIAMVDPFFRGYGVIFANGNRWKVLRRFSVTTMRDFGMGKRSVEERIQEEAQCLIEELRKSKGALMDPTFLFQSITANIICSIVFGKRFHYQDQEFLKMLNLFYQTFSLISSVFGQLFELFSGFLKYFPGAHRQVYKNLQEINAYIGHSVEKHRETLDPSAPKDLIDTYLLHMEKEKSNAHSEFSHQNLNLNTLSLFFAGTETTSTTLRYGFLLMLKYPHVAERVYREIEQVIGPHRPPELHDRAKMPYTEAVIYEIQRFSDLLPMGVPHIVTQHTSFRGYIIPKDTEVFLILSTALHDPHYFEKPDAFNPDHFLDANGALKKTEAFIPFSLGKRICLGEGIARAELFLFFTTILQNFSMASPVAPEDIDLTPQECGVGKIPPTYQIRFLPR
human CYP2A6, CYP2A6 (gene 1548), sequence (P11509 whole entry, looked up): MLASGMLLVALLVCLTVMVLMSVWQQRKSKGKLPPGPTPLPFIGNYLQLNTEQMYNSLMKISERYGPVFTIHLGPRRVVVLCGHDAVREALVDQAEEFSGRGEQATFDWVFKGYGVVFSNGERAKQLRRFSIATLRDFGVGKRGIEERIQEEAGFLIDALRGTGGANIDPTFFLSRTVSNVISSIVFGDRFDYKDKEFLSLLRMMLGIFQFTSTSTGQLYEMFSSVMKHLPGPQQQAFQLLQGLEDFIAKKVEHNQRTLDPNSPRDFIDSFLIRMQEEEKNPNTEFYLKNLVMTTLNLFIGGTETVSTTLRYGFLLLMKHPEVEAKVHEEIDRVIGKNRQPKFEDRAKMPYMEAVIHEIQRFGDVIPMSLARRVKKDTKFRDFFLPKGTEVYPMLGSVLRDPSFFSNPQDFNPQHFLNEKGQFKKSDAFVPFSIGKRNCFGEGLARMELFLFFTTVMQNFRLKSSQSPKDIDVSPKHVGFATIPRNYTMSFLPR
human CYP19A1, CYP19A1 (gene 1588), sequence (P11511 whole entry, looked up): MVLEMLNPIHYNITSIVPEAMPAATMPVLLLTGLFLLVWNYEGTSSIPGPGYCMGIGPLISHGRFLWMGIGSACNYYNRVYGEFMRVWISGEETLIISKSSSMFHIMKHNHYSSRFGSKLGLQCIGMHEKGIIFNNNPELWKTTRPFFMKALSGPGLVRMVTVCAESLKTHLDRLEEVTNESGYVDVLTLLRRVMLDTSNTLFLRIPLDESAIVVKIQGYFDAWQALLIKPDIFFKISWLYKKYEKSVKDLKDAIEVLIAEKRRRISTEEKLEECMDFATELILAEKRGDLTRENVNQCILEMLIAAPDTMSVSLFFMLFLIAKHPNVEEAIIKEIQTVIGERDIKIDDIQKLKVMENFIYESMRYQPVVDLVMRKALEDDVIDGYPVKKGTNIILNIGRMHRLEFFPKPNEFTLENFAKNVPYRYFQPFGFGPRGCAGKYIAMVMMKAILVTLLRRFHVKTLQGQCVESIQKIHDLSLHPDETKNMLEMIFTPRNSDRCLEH

Regarding `CCCCC(CC)COC(=O)CCCCC(=O)OCc1ccccc1` (configuration not stated), the outcome in experiment [1], in experiment [2], in [3], in experiment [4] and in [5] was inactive.

As a reminder, the AC50 is the midpoint of the concentration-response curve, whichever way the signal moves. For `C=C(C)C(=O)OCCC(F)(F)C(F)(F)C(F)(F)C(F)(F)C(F)(F)C(F)(F)F`, the outcome in experiment [2], in [3], in experiment [4], in [5] and in [6] was inactive. In addition, the AC50 in experiment [4] is 11.2 µM (active).

With `OCCC(F)(F)C(F)(F)C(F)(F)C(F)(F)C(F)(F)C(F)(F)F`, the AC50 in experiment [2] was 47.7 µM (active) and 55.7 µM (active); in [3], 46.1 µM (active); in [4], 49.8 µM (active) and 50.9 µM (active); in [5], 53.1 µM (active). In addition, the outcome in experiment [2], in [3], in [4] and in experiment [5] was inactive.

Regarding `Oc1cc2ccccc2c2ccccc12`, the AC50 is 10.8 µM (active) in experiment [1]; 3.93 µM (active) in experiment [2]; 9.87 µM (active) in experiment [3]; 3.62 µM (active) in experiment [4]; 9.94 µM (active) in experiment [5]; 5.31 µM (active) in experiment [8]. For the same compound, the AC50 in [9] was 1.31 µM (active); in experiment [10], 0.0278 µM (active). The compound was classed as inactive in experiment [7].

For the compound `Cc1cc(C)c(O)c(C)c1`, the outcome in experiment [1], in [2], in [3], in [4] and in experiment [5] was inactive.

For `CC(C)(C)CC(C)(C)c1ccc(O)c(-n2nc3ccccc3n2)c1`, the result in experiment [1], in [2], in experiment [3], in [4] and in experiment [5] was inactive.

As for `O=C(O)c1ccccc1C(c1ccc(O)cc1)c1ccc(O)cc1`, the outcome in [1], in experiment [2], in experiment [3], in experiment [4], in experiment [5] and in experiment [6] was inactive.

As for `CCc1ccc(CCOc2ccc(CC3SC(=O)NC3=O)cc2)nc1` (configuration not stated), the outcome in [1], in [2], in experiment [3] and in experiment [5] was inactive. In addition, the AC50 in experiment [4] was 7.06 µM (active).

`COc1ccc([N+](=O)[O-])cc1N`: the outcome in [1], in [2], in [3], in [4], in experiment [5] and in experiment [9] was inactive. The AC50 in experiment [7] is 5.77 µM (active).

For the compound `C[C@@H]1C[C@H]2[C@@H]3CCC4=CC(=O)C=C[C@]4(C)[C@@]3(F)[C@@H](O)C[C@]2(C)[C@@]1(O)C(=O)COP(=O)(O)O`, the outcome in experiment [2], in [3], in experiment [4] and in experiment [5] was inactive. Also, the AC50 in experiment [3] was 6.07 µM (active).

`CCCCOCCO`: the outcome in experiment [1], in experiment [2], in experiment [3], in experiment [4] and in [5] was inactive.

As to `CCCCC(CC)COC(=O)CCCCC(=O)OCC(CC)CCCC` (configuration not stated), the result in experiment [1], in experiment [2], in experiment [3], in [4] and in [5] was inactive.

Consider `OCCC(F)(F)C(F)(F)C(F)(F)C(F)(F)C(F)(F)C(F)(F)C(F)(F)C(F)(F)F`, for which the AC50 is 23.4 µM (active) and 10 µM (active) and 10.8 µM (active) in experiment [2]; 41.5 µM (active) and 24.6 µM (active) in [3]; 20 µM (active) and 14.1 µM (active) and 10.9 µM (active) in experiment [4]; 17.2 µM (active) and 21.1 µM (active) in [5]. Also, the outcome in experiment [3] and in experiment [5] was inactive.

As for `CC(C)(C)c1cc(C(C)(C)C)c(O)c(C(C)(C)C)c1`, the result in experiment [1], in [2], in experiment [3], in [4] and in experiment [5] was inactive.

(Values after PubChem BioAssay (EPA / NIEHS).)
